PubChem BioAssay AID1159580 (chemical genetic matrix, 2015)
Several values for one entry are separate records, joined by “and”; a condition that tells them apart may be missing. Equal entries are not always repeated. Screen size: about 5,500 compounds; about 2,000 (36%) were called active. Another 18% or so got no clear call; they are omitted. Cut-off read from the data, not from the text of the source: active = normalized growth mostly below about 0.91 (no sharp cut-off); inconclusive = no clear call, values can overlap the other calls; inactive = mostly above about 0.92. The list shows a part of the results.

Experiment: chemical genetic growth profiling, strain panel (AID 1159580);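 note: tested at 20 µM; growth read once vehicle control cultures reached saturation at 30 °C; 1 = growth at the plate median or of vehicle wells; lower values mean less growth of the strain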
Details: growth OD
[1] = S. cerevisiae deletion strains, locus YAL013W, strain DEP1, hits give low values
[2] = S. cerevisiae deletion strains, locus YBR021W, strain FUR4, hits give low values
[3] = S. cerevisiae deletion strains, locus YBR229C, strain ROT2, hits give low values
[4] = S. cerevisiae deletion strains, locus YCL029C, strain bik1, hits give low values
[5] = S. cerevisiae deletion strains, locus YDL035C, strain GPR1, hits give low values
[6] = S. cerevisiae deletion strains, locus YDL074C, strain BRE1, hits give low values
[7] = S. cerevisiae deletion strains, locus YDL101C, strain DUN1, hits give low values
[8] = S. cerevisiae deletion strains, locus YDL134C, strain PPH21, hits give low values
[9] = S. cerevisiae deletion strains, locus YDL185W, strain tfp1, hits give low values
[10] = S. cerevisiae deletion strains, locus YDL192W, strain arf1, hits give low values
[11] = S. cerevisiae deletion strains, locus YDR101C, strain arx1, hits give low values
[12] = S. cerevisiae deletion strains, locus YDR150W, strain NUM1, hits give low values
[13] = S. cerevisiae deletion strains, locus YDR162C, strain NBP2, hits give low values
[14] = S. cerevisiae deletion strains, locus YDR318W, strain mcm21, hits give low values
[15] = S. cerevisiae deletion strains, locus YDR388W, hits give low values
[16] = S. cerevisiae deletion strains, locus YDR502C, strain sam2, hits give low values
[17] = S. cerevisiae deletion strains, locus YEL061C, strain CIN8, hits give low values
[18] = S. cerevisiae deletion strains, locus YER110C, hits give low values
[19] = S. cerevisiae deletion strains, locus YER155C, strain BEM2, hits give low values
[20] = S. cerevisiae deletion strains, locus YER167W, strain BCK2, hits give low values
[21] = S. cerevisiae deletion strains, locus YGL078C, strain dbp3, hits give low values
[22] = S. cerevisiae deletion strains, locus YGL086W, strain mad1, hits give low values
[23] = S. cerevisiae deletion strains, locus YGL248W, strain PDE1, hits give low values
[24] = S. cerevisiae deletion strains, locus YGR078C, strain PAC10, hits give low values
[25] = S. cerevisiae deletion strains, locus YGR135W, strain pre9, hits give low values
[26] = S. cerevisiae deletion strains, locus YGR229C, strain SMI1, hits give low values
[27] = S. cerevisiae deletion strains, locus YGR252W, strain gcn5, hits give low values
[28] = S. cerevisiae deletion strains, locus YHR030C, strain SLT2, hits give low values
[29] = S. cerevisiae deletion strains, locus YHR079C, strain IRE1 (second series), hits give low values
[30] = S. cerevisiae deletion strains, locus YHR094C, strain hxt1, hits give low values
[31] = S. cerevisiae deletion strains, locus YHR129C, strain ARP1, hits give low values
[32] = S. cerevisiae deletion strains, locus YHR200W, strain rpn10, hits give low values
[33] = S. cerevisiae deletion strains, locus YIL066C, strain RNR3, hits give low values
[34] = S. cerevisiae deletion strains, locus YIL073C, strain SPO22, hits give low values
[35] = S. cerevisiae deletion strains, locus YIL125W, strain kgd1, hits give low values
[36] = S. cerevisiae deletion strains, locus YIR030C, strain dcg1, hits give low values
[37] = S. cerevisiae deletion strains, locus YJL095W, strain BCK1, hits give low values
[38] = S. cerevisiae deletion strains, locus YJL134W, strain LCB3, hits give low values
[39] = S. cerevisiae deletion strains, locus YJL168C, strain set2, hits give low values
[40] = S. cerevisiae deletion strains, locus YJL187C, strain SWE1 (second series), hits give low values
[41] = S. cerevisiae deletion strains, locus YJR043C, strain POL32, hits give low values
[42] = S. cerevisiae deletion strains, locus YJR075W, strain HOC1, hits give low values
[43] = S. cerevisiae deletion strains, locus YKL009W, strain mrt4, hits give low values
[44] = S. cerevisiae deletion strains, locus YKL068W, hits give low values
[45] = S. cerevisiae deletion strains, locus YKL085W, strain MDH1 (second series), hits give low values
[46] = S. cerevisiae deletion strains, locus YKL085W, strain MDH1, hits give low values
[47] = S. cerevisiae deletion strains, locus YKL190W, strain CNB1, hits give low values
[48] = S. cerevisiae deletion strains, locus YKR001C, strain vps1, hits give low values
[49] = S. cerevisiae deletion strains, locus YLR039C, strain RIC1, hits give low values
[50] = S. cerevisiae deletion strains, locus YLR058C, strain SHM2, hits give low values
[51] = S. cerevisiae deletion strains, locus YLR102C, strain apc9, hits give low values
[52] = S. cerevisiae deletion strains, locus YLR262C, strain YPT6, hits give low values
[53] = S. cerevisiae deletion strains, locus YLR268W, strain sec22, hits give low values
[54] = S. cerevisiae deletion strains, locus YLR330W, strain CHS5, hits give low values
[55] = S. cerevisiae deletion strains, locus YLR342W, strain FKS1 (second series), hits give low values
[56] = S. cerevisiae deletion strains, locus YLR371W, strain rom2, hits give low values
[57] = S. cerevisiae deletion strains, locus YLR418C, strain cdc73, hits give low values
[58] = S. cerevisiae deletion strains, locus YML016C, strain PPZ1, hits give low values
[59] = S. cerevisiae deletion strains, locus YML032C, strain rad52, hits give low values
[60] = S. cerevisiae deletion strains, locus YML124C, strain tub3, hits give low values
[61] = S. cerevisiae deletion strains, locus YMR078C, strain ctf18, hits give low values
[62] = S. cerevisiae deletion strains, locus YMR223W, strain ubp8, hits give low values
[63] = S. cerevisiae deletion strains, locus YMR263W, strain SAP30, hits give low values
[64] = S. cerevisiae deletion strains, locus YMR307W, strain GAS1, hits give low values
[65] = S. cerevisiae deletion strains, locus YNL067W, strain RPL9B, hits give low values
[66] = S. cerevisiae deletion strains, locus YNL128W, strain TEP1, hits give low values
[67] = S. cerevisiae deletion strains, locus YNL153C, strain GIM3, hits give low values
[68] = S. cerevisiae deletion strains, locus YNL233W, strain BNI4, hits give low values
[69] = S. cerevisiae deletion strains, locus YNL250W, strain rad50, hits give low values
[70] = S. cerevisiae deletion strains, locus YNL271C, strain bni1, hits give low values
[71] = S. cerevisiae deletion strains, locus YNL298W, strain CLA4, hits give low values
[72] = S. cerevisiae deletion strains, locus YNL307C, strain MCK1, hits give low values
[73] = S. cerevisiae deletion strains, locus YNL322C, strain KRE1, hits give low values
[74] = S. cerevisiae deletion strains, locus YNR052C, strain pop2, hits give low values
[75] = S. cerevisiae deletion strains, locus YOL006C, strain TOP1, hits give low values
[76] = S. cerevisiae deletion strains, locus YOL012C, strain htz1
[77] = S. cerevisiae deletion strains, locus YOL147C, strain pex11, hits give low values
[78] = S. cerevisiae deletion strains, locus YOR061W, strain CKA2, hits give low values
[79] = S. cerevisiae deletion strains, locus YOR069W, strain VPS5, hits give low values
[80] = S. cerevisiae deletion strains, locus YOR136W, strain idh2, hits give low values
[81] = S. cerevisiae deletion strains, locus YOR144C, strain elg1, hits give low values
[82] = S. cerevisiae deletion strains, locus YOR184W, strain ser1, hits give low values
[83] = S. cerevisiae deletion strains, locus YOR316C, strain cot1, hits give low values
[84] = S. cerevisiae deletion strains, locus YPL055C, strain LGE1, hits give low values
[85] = S. cerevisiae deletion strains, locus YPL241C, strain CIN2, hits give low values
[86] = S. cerevisiae deletion strains, locus YPR119W, strain clb2, hits give low values
[87] = S. cerevisiae deletion strains, locus YPR141C, strain kar3, hits give low values
[88] = S. cerevisiae deletion strains, locus YPR163C, strain tif3, hits give low values
[89] = S. cerevisiae deletion strains, locus YPR167C, strain met16, hits give low values
[90] = S. cerevisiae deletion strains, strain wtn01, hits give low values
[91] = S. cerevisiae strains, strain wild type, hits give low values

Measured: normalized growth

c1ccc2c(c1)cc1ccc3cccc4ccc2c1c34
inactive: [1] 1.03 | [2] 1.05 | [3] 1.02 | [4] 0.995 | [5] 1.03 | [6] 1.06 | [7] 1.03 | [8] 1.02 | [9] 0.995 | [10] 0.994 | [11] 0.995 | [12] 1.02 | [13] 1.03 | [14] 0.996 | [15] 0.988 | [16] 1.02 | [17] 1.02 | [18] 0.981 | [19] 1.01 | [20] 1.03 | [21] 0.988 | [22] 0.993 | [23] 1.02 | [24] 1.03 | [25] 1.01 | [26] 1.05 | [27] 1 | [28] 1.01 and 0.927 | [29] 0.982 | S. cerevisiae deletion strains, locus YHR079C, strain IRE1, hits give low values 0.988 | [30] 0.993 | [31] 1.02 | [32] 0.998 | [33] 1.02 | [34] 1.02 | [35] 1.01 | [36] 0.991 | [37] 1.05 and 0.943 | [38] 1.01 | [39] 0.989 | [40] 1.03 | [41] 1.06 | S. cerevisiae deletion strains, locus YJR066W, strain TOR1, hits give low values 0.903 | [42] 1.02 | [43] 0.994 | [44] 1 | [45] 1.01 | [46] 1.01 | [47] 1.01 | [48] 0.994 | [49] 1.02 | [50] 1.02 | [51] 0.99 | S. cerevisiae deletion strains, locus YLR113W, strain HOG1, hits give low values 0.961 | [52] 1.04 | [53] 1.01 | [54] 1.01 | [55] 1.01 | [56] 0.994 | [57] 1.03 | [58] 1.02 | [59] 0.996 | [60] 0.996 | [61] 1.01 | [62] 1.01 | [63] 1.03 | [64] 1.02 | [65] 1.04 | [66] 1.04 | [67] 1.02 | S. cerevisiae deletion strains, locus YNL183C, strain NPR1, hits give low values 0.884 | [68] 1.03 | [69] 0.998 | [70] 1 | [71] 1.01 | [72] 0.993 | [73] 1.02 | [74] 0.982 | [75] 1.04 | [76] 0.939 | [77] 0.992 | [78] 1.01 | [79] 1.04 | [80] 0.99 | [81] 0.989 | [82] 1.01 | S. cerevisiae deletion strains, locus YOR231W, strain MKK1, hits give low values 0.979 | [83] 0.992 | [84] 1.08 | [85] 1.03 | S. cerevisiae deletion strains, locus YPL256C, strain CLN2, hits give low values 0.996 | [86] 0.983 | [87] 1 | [88] 0.995 | [89] 1 | [90] 1.01 | [91] 1.01

CCCn1c(C)c(C(=O)c2ccc3ccccc3c2)c2ccccc21
inactive: S. cerevisiae deletion strains, locus YAL040C, strain CLN3, hits give low values 0.99 | S. cerevisiae deletion strains, locus YCL061C, strain MRC1 (second series), hits give low values 0.99 | [12] 1.01 | S. cerevisiae deletion strains, locus YDR363W, strain ESC2, hits give low values 0.96 | S. cerevisiae deletion strains, locus YER002W, strain NOP16, hits give low values 0.999 | [64] 1.01 | S. cerevisiae deletion strains, locus YNL175C, strain NOP13, hits give low values 0.974 | S. cerevisiae deletion strains, locus YNL197C, strain WHI3, hits give low values 0.977 | S. cerevisiae deletion strains, locus YNL224C, strain SQS1, hits give low values 1 | [73] 0.991 | S. cerevisiae deletion strains, locus YOR083W, strain WHI5 (second series), hits give low values 0.995

Cc1ccc2cc3c(ccc4ccccc43)c3c2c1CC3
active: [10] 0.795 | [13] 0.626 | [14] 0.884 | [16] 0.868 | [22] 0.894 | [28] 0.837 | [48] 0.685 | [49] 0.64 | [52] 0.568 | [53] 0.838 | [57] 0.532 | [62] 0.844 | [72] 0.591 | [77] 0.896 | [82] 0.559
inactive: [1] 0.998 | [2] 0.988 | [3] 0.982 | [4] 0.954 | [5] 0.916 | [6] 0.963 | [7] 0.973 | [8] 0.997 | [9] 0.99 | [11] 0.96 | [12] 1 | [15] 0.96 | [17] 0.994 | [18] 0.952 | [19] 0.997 | [20] 0.917 | [21] 1 | [23] 0.981 | [24] 0.957 | [25] 0.924 | [26] 0.841 | [27] 0.922 | [29] 0.954 | [30] 0.981 | [31] 0.983 | [32] 0.933 | [33] 0.949 | [34] 0.906 | [35] 0.941 | [36] 0.961 | [37] 0.828 | [38] 0.99 | [39] 0.967 | [40] 0.99 | [41] 0.993 | [42] 0.904 | [43] 0.999 | [44] 0.997 | [45] 0.999 | [46] 0.999 | [47] 0.958 | [50] 0.981 | [51] 0.983 | [54] 0.986 | [55] 0.91 | [56] 0.974 | [58] 0.987 | [59] 0.908 | [60] 0.98 | [61] 0.959 | [63] 0.986 | [64] 0.711 | [65] 0.985 | [66] 0.931 | [67] 1.03 | [68] 0.933 | [69] 0.966 | [70] 0.959 | [71] 0.949 | [73] 0.998 | [74] 0.951 | [75] 0.937 | [76] 0.778 | [78] 0.98 | [79] 0.988 | [80] 0.927 | [81] 0.963 | [83] 0.981 | [84] 0.931 | [85] 1 | [86] 0.976 | [87] 0.983 | [88] 0.916 | [89] 0.968 | [90] 0.928 | [91] 0.97
